Compounds without any hit were thinned out: in the full panel of roughly 79,000, 15% have a hit. Activity calls are given as the source filed them. Cut-off read from the data, not from the text of the source: active = growth inhibition above about 70%; inactive = the rest.
Experiment: NCI Yeast Anticancer Drug Screen. Data for the bub3 strain (AID 167)
Conditions: S. cerevisiae bub3 mutant strain, at 50.0 µM (retest, dose inferred, filed as 5.0), hits give high values
How it was run: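 Readout: yeast growth inhibition, expressed relative to vehicle-only wells. The test organism is a mutant strain from a panel with lesions in DNA repair or checkpoint genes.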

| Compound | growth inhibition |
| --- | --- |
| CC(CN(C)C)C(=O)/C=C/c1c(Cl)cccc1Cl (stereo not given) | 92% (active) |
| COc1ccc(C(=O)c2cc(Br)ccc2O)cc1 | 11% (inactive) |
| COc1cccc(OC)c1C(=O)/C=C/c1ccccc1 | 70% (active) |
| S=C(Nc1ccc(Cl)c(Cl)c1)SC1CCCCC1 | 96% (active) |
| Cc1sc(N=Nc2c(O)[nH]c3ccccc23)nc1-c1ccccc1 | 60% (inactive) |
| O=C(NC(c1ccccc1)N1CCOCC1)c1ccccc1 (stereo not given) | -2% (inactive) |
| Cc1nc2ccc3c(ccc4nc(C)c(N=Nc5ccc(C(=N)N)cc5)c(O)c43)c2c(O)c1N=Nc1ccc(C(=N)N)cc1 | 58% (inactive) |
| CN(C)CCNC(=O)C(c1ccccc1)c1ccccc1 | -11% (inactive) |
| CCOc1ccc(C(=O)CCN2CCOCC2)cc1 | 46% (inactive) |
| O=S(Nc1ccccc1Br)c1ccccc1 (stereo not given) | 34% (inactive) |
| CSC(=S)N/N=C(\C)c1ccc[nH]1 | 97% (active) |
| Cc1ccc(Cl)cc1NN | 97% (active) |
| C[C@]12CC[C@H](O)C[C@@H]1CC[C@@H]1[C@@H]2CC[C@]2(C)[C@@H](c3cc(C(F)(F)F)n[nH]3)CC[C@@H]12 | 85% (active) |
| CCCOC(=O)C(S)C(S)C(=O)OCCC (stereo not given) | 94% (active) |
| CCC(C)(C)c1cc(Br)c(NS(=O)(=O)c2ccc(NC(C)=O)cc2)c(Br)c1 | 62% (inactive) |
| Cn1c2c(c3nc(N)nc(N)c3c1=O)CCc1ccccc1-2 | 39% (inactive) |
| Cc1ccc(C(O)CCN2CCOCC2)c(C)c1 (stereo not given) | 82% (active) |
| COC(=O)CCCC(=O)NC1=C(Nc2ccccc2)C(=O)c2ccccc2C1=O | 67% (inactive) |
| Oc1cc(Br)cc2cccnc12 | 99% (active) |
| COC(=O)Cc1cn[nH]c1C(=O)OC | -54% (inactive) |

| Compound | growth inhibition |
| --- | --- |
| O=C1CCCCCCC2=C1C(Sc1ccccc1)CC2 (stereo not given) | 69% (inactive) |
| CC/C(=C1\C=CC(=O)S1)C(CC)c1ccc(OC(C)=O)cc1 (stereo not given) | 99% (active) |
| COc1ccc(C2=C(Cl)C(=O)N(c3ccc(C)cc3)C(=O)C2(Cl)Cl)cc1 | 22% (inactive) |
| CN(C)C1C[C@@H](O[Si](C)(C)C(C)(C)C)C=C1S(=O)(=O)c1ccccc1 (stereo not given in full) | 100% (active) |
| NC(=O)C(=O)N/N=C/c1ccc([N+](=O)[O-])o1 | 35% (inactive) |
| O=C(O)C1CCC(CC2CC3CCC2C3)CC1 (stereo not given) | 69% (inactive) |
| CCCCCCCCCCCCOCC[N+](CCO)(CCO)Cc1ccccc1 | 99% (active) |
| Cc1cc(C)cc([C@H](C)N=Cc2cc(Br)ccc2O)c1 | 98% (active) |
| C=CC1(c2ccc(OC)cc2)OCCCO1 | 100% (active) |
| CC(C)CCOC(=O)c1ccc(O)cc1.[Zn+2] | 86% (active) |
| C/C=C/C=C\C1OC(O)([C@H](CC)C(=O)NC/C=C/C=C(\C)[C@H](OC)C(C)C2OC(\C=C/C=C/C=C(\C)C(=O)c3c(O)ccn(C)c3=O)[C@H](O)[C@@H]2O)C(O)C(O)C1(C)C (stereo not given in full) | -26% (inactive) |
| O=c1cccccc1[O-].O=c1cccccc1[O-].O=c1cccccc1[O-].[Dy+3] | 7% (inactive) |
| CCCC(=O)Oc1ccc(-c2ccc(Br)cc2)cc1 | 95% (active) |
| Oc1c(Cl)c(Cl)c(O)c2c1CCCC2 | 98% (active) |
| Clc1nc(Cl)nc(N2CCCc3ccccc32)n1 | 91% (active) |
| CC[C@H]1CN2CCc3cc(OC)c(OC)cc3[C@@H]2C[C@@H]1C[C@H]1NCCc2cc(OC)c(OC)cc21 | 0% (inactive) |
| S=C(NCCc1ccccc1)N/N=C/c1ccc(Cl)cc1 | 65% (inactive) |
| O=C(O)Cc1ccc2c(c1O)C(=O)c1ccccc1C2=O | 50% (inactive) |
| CC1CCN(C(=S)NNC(C)c2cc3ccccc3cn2)CC1 (stereo not given) | 97% (active) |
| Cc1c[nH]c(C(=O)O)c1-c1ccc2c(-c3ccccc3)nc3ccccc3n12 | 99% (active) |

From PubChem BioAssay (NCI)
